# The list is not random: actives were taken first. Their share in the collection is about 7.9%.
# NOMO-1 viab: STK33 inhibitor candidate reducing NOMO-1 cell viability. NOMO-1 AML viability, CellTiter-Glo luminescence, 72 h. inhibition, % (test concentration not listed). 37,000 compounds, 7.5% hits; in the data active means inhibition above about 80%; inconclusive means no clear call, values can overlap the other calls
# Shh pathway inh: blocks Sonic Hedgehog signaling; 22,000 compounds, 2.1% hits; inhibition, % (no concentration beside the values); Shh-LIGHT2 Gli-luciferase reporter, 30 h;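 active means mean inhibition across valid replicates above about 65%, limit read from the data; inconclusive means mean under the limit, yet half or more replicates past it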;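 further: pathway switched on by Shh-conditioned medium diluted 1 in 25 in low serum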
# MITF inhib: blocks MITF activity. TRPM1 promoter luciferase, luminescence, 24 h. inhibition, % (test concentration not listed). 37,000 compounds, 0.28% hits. AID 2240; in the data active means inhibition above about 85%; inconclusive means no clear call, values can overlap the other calls; inactive means below about 68%;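 further: human melanocyte line stably carrying TRPM1 promoter luciferase reporter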
# PD-1 reverse act: activators reversing PD-1 mediated T-cell inhibition. primary human CD4 T cells, PD-L1 beads, CellTiter-Glo 96 h. activation, % (concentration not given with the values). 29,000 tested, under 10 active. AID 2316; call rule not given here;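 further: 0% = median vehicle wells and 100% = positive control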
# Starred values were filed as active, the others as inactive; ? = inconclusive; . = not tested or not shown.
SMILES,NOMO-1 viab,Shh pathway inh,MITF inhib,PD-1 reverse act
CCn1c(SCC(=O)Nc2cc(Cl)cc(Cl)c2)nnc1-c1cccs1,-17.2,.,14.2,2.9
C[C@H](CO)N1C[C@H](C)[C@@H](CN(C)Cc2ccc(-c3ccccc3)cc2)Oc2ccc(NC(=O)Nc3ccc(C(F)(F)F)cc3)cc2C1=O,121.9*,3.3,9.3,-1.0
C[C@H](CO)N1C[C@H](C)[C@@H](CN(C)Cc2ccc3c(c2)OCO3)Oc2c(NC(=O)Nc3cccc4ccccc34)cccc2C1=O,?,25.2,18.4,.
NC[C@@H]1O[C@H](c2ccccc2)Cc2c1ccc(O)c2O,111.7*,34.7,13.0,.
C[C@H]1CN([C@@H](C)CO)C(=O)c2cccc(NC(=O)Nc3ccc(C(F)(F)F)cc3)c2O[C@H]1CN(C)C(=O)Nc1ccc(C(F)(F)F)cc1,69.5,-13.6,28.9,1.5
Cc1ccc(C(=O)N(CC(N)=O)CC(N)=O)cc1,-2.9,.,-11.6,.
C[C@H](CO)N1C[C@H](C)[C@H](CN(C)Cc2ccc(C(=O)Nc3ccccc3N)cc2)Oc2ccc(NC(=O)Cc3cn(C)c4ccccc34)cc2C1=O,102.3*,.,44.7,-1.9
C[C@H](CO)N1C[C@H](C)[C@@H](CN(C)S(=O)(=O)c2ccccc2)Oc2ccc(NC(=O)Nc3ccc(C(F)(F)F)cc3)cc2C1=O,68.6,7.9,?,-2.4
C=CCNC(=O)CSc1nccc(-c2sc3sc(Br)c(C)c3c2C)n1,109.6*,32.8,19.0,-0.6
C[C@H]1CN([C@@H](C)CO)C(=O)c2cc(NC(=O)Nc3ccc(C(F)(F)F)cc3)ccc2O[C@@H]1CN(C)S(=O)(=O)c1ccc(Cl)cc1,121.3*,47.4,20.5,-1.3
COc1ccc(COCC(O)CS(=O)(=O)Cc2ccc(C)cc2)cc1 (stereo unspecified),-17.3,-21.7,2.5,1.1
CC[n+]1c(C=C2C=C(C)CC(C)C2)sc2ccccc21 (stereo unspecified),126.2*,22.2,44.1,-1.4
O=C(COc1ccc(Cl)cc1C1C2=C(CCCC2=O)NC2=C1C(=O)CCC2)Nc1ccc(Cl)cc1,115.6*,.,27.2,0.4
COC(=O)CNC(=O)c1cn(-c2ccccc2)nc1-c1ccc(OC)cc1,112.7*,.,-8.5,0.3
C[C@H](CO)N1C[C@H](C)[C@H](CN(C)Cc2ccccc2)Oc2ccc(NC(=O)Nc3ccccc3)cc2CC1=O,63.0,18.9,-5.8,.
O=C(/C=C/c1ccccc1)Oc1ccccc1,47.8,.,8.3,-4.1
C[C@H]1CN([C@@H](C)CO)C(=O)Cc2cc(NC(=O)CCCCCC(=O)Nc3ccccc3N)ccc2O[C@@H]1CN(C)Cc1ccc(Oc2ccccc2)cc1,122.3*,.,7.2,-0.2
c1cn2c3c(n1)CCCc3c1cc(C3CCCCC3)ccc12,122.9*,13.6,-28.3,-0.2
C[C@H]1CN([C@@H](C)CO)C(=O)c2cccc(NC(=O)Nc3ccc(F)cc3)c2O[C@@H]1CN(C)Cc1ccc(C(=O)O)cc1,-9.1,-7.6,-7.9,.
C[C@@H]1CN([C@@H](C)CO)C(=O)c2cc(NC(=O)NC3CCCCC3)ccc2O[C@@H]1CN(C)Cc1ccc(-c2ccccc2)cc1,116.6*,4.2,8.8,-6.2
Cc1ccc(S(=O)(=O)Nc2ccc3c(c2)C(=O)N([C@@H](C)CO)C[C@@H](C)[C@H](CN(C)Cc2ccc(-c4ccccc4)cc2)O3)cc1,122.6*,17.8,35.6,0.0
C[C@H](CO)N1C[C@H](C)[C@H](CN(C)C(=O)Nc2ccc(C(F)(F)F)cc2)Oc2c(NC(=O)C3CCCCC3)cccc2C1=O,94.9*,-14.1,43.3,-4.0
CC(C)NC(=O)Nc1cccc2c1O[C@H](CN(C)S(=O)(=O)c1ccc(Cl)cc1)[C@H](C)CN([C@@H](C)CO)C2=O,7.2,20.3,-5.1,-0.1
C[C@H](CO)N1C[C@H](C)[C@H](CN(C)Cc2ccc(Cl)c(Cl)c2)Oc2ccc(NC(=O)Nc3ccccc3)cc2CC1=O,115.7*,32.1,29.1,-1.3
N#CC(C(=O)c1cccs1)=C1SCCCS1,39.0,-22.5,-56.0,0.0
SMILES,NOMO-1 viab,Shh pathway inh,MITF inhib,PD-1 reverse act
C[C@@H]1CN([C@@H](C)CO)C(=O)Cc2cc(NS(=O)(=O)c3ccc(F)cc3)ccc2O[C@@H]1CN(C)Cc1ccc(C(=O)Nc2ccccc2N)cc1,112.1*,.,24.9,0.0
Cc1cccc(-n2c(N)cc(=O)nc2SCC(=O)N(c2ccccc2)c2ccccc2)c1,0.8,.,-0.6,0.4
C[C@H]1CN([C@@H](C)CO)C(=O)c2cccc(N(C)C)c2O[C@@H]1CN(C)Cc1ccc(Cl)c(Cl)c1,44.7,3.4,-4.8,-1.8
O=C(Nc1ccccc1)Nc1ccc(Cl)cc1SCc1ccccc1,?,18.4,12.8,-7.4
CC(=O)c1cn(CC(=O)Nc2ccccc2)c2ccccc12,18.7,.,35.7,-0.6
C[C@@H]1CN([C@@H](C)CO)C(=O)c2cc(NC(=O)Nc3ccc(C(F)(F)F)cc3)ccc2O[C@H]1CN(C)Cc1ccc(-c2ccccc2)cc1,118.1*,-4.1,-10.5,.
C[C@H]1CN([C@@H](C)CO)C(=O)c2cc(NC(=O)Nc3ccc(C(F)(F)F)cc3)ccc2O[C@H]1CN(C)S(=O)(=O)c1ccccc1,97.4*,.,16.8,-1.1
C[C@H](CO)N1C[C@H](C)[C@H](CN(C)CC2CCCCC2)Oc2ccc(NC(=O)Nc3ccc(C(F)(F)F)cc3)cc2C1=O,115.7*,40.0,0.3,-6.4
C[C@@H]1CCCCO[C@@H](CN(C)S(=O)(=O)c2ccc(Cl)cc2)[C@@H](C)CN([C@H](C)CO)C(=O)c2cc(NC(=O)Nc3ccc(C(F)(F)F)cc3)ccc2O1,22.8,-11.2,-0.1,-2.2
C[C@H](CO)N1C[C@H](C)[C@@H](CN(C)CC2CCCCC2)Oc2c(NC(=O)NC3CCCCC3)cccc2C1=O,54.4,6.2,9.3,.
O=C1CC(SCc2ccc(Cl)cc2)C(=O)N1c1ccc(Br)cc1 (stereo unspecified),12.2,93.6*,4.4,0.1
C[C@H]1CN([C@@H](C)CO)C(=O)Cc2cc(NS(=O)(=O)c3cccs3)ccc2O[C@H]1CN(C)Cc1ccc(-c2ccccc2)cc1,114.6*,-10.2,15.6,-2.0
C[C@H]1CN([C@@H](C)CO)C(=O)Cc2cc(NC(=O)Nc3cccc4ccccc34)ccc2O[C@@H]1CN(C)Cc1ccc(C(F)(F)F)cc1,124.9*,-7.7,28.8,.
Cc1ccc2oc(C(=O)Nc3sc4c(c3C(=O)NC3CCS(=O)(=O)C3)CCC4)c(C)c2c1 (stereo unspecified),105.8*,.,11.5,-10.9
C[C@@H]1CN([C@@H](C)CO)C(=O)Cc2cc(NS(C)(=O)=O)ccc2O[C@@H]1CN(C)Cc1ccc(Cl)c(Cl)c1,6.4,13.6,1.1,-3.3
CCOC(=O)C1CCN(S(=O)(=O)Cc2ccccc2)C1=O (stereo unspecified),112.0*,7.6,-18.4,-0.4
N#Cc1c(NC(=O)COc2ccc3c(-c4ccccc4)cc(=O)oc3c2)sc2c1CCC2,95.7*,.,12.2,.
Cc1ccc(-c2nc3ccccc3s2)cc1NC(=O)COc1ccc(Br)cc1,49.8,.,-31.9,0.9
O=C(ON1C(=O)c2ccccc2C1=O)C1CCCCC1,125.9*,69.8*,17.8,-2.7
